Values joined by “and” are separate entries in the source; they are usually repeats but may differ in a detail not shown here. Identical values can stand only once. Inconclusive results are not listed. The source holds several records for some structures; these can differ, active in one and inactive in another. Active and inactive are the calls of the source. Unless noted, the call rests on the fitted dose curve.

A short description of experiment [1]: Nuclear factor erythroid 2-related factor 2/antioxidant responsive element (Nrf2/ARE) small molecule agonists: qHTS cell viability counter screen in human keratinocytes (AID 1919968; active means well fitted curve in the direction sought with a large enough effect in the repeat runs; an effect the other way counts as inactive or inconclusive; further: nearly all actives have a fitted effect of over 55% in size). Put shortly:
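Stably transfected HaCaT (KeratinoSens), 1,500/well. Test agents in DMSO were applied for 23 h, 37 C/5% CO2. CellTiter-Fluor was incubated 1 h before the fluorescence read.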

Experiment [2] can be described thus: Nuclear factor erythroid 2-related factor 2/antioxidant responsive element (Nrf2/ARE) small molecule agonists: luciferase reporter gene qHTS assay in human keratinocytes (AID 1919969). Further: nearly all actives have a fitted effect of over 35% in size. Further: potency means the concentration at half of the fitted maximal effect. A general note: Reporter assays use an easily measured gene product as a stand-in for the process of interest.
For experiment [3], the target named is Gonadotropin-releasing hormone receptor (Homo sapiens) (UniProt P30968). The experiment in a line: Human gonadotropin-releasing hormone receptor (GnRHR) small molecule agonists, calcium flux assay in GnRHR-HEK293 cells (AID 1920063). Further: nearly all actives have a fitted effect of over 35% in size. The method, boiled down: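 Stable human GnRHR HEK293 line. 18 h plating, then calcium dye for 1 h at 37 C. Agonist-mode compound addition from DMSO stocks; fluorescence monitored 3 min.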
(In general: Calcium flux is commonly read through the fluorescence of an indicator in the cells.)

Experiment [4] deals with KiSS-1 receptor (Homo sapiens) (UniProt Q969F8). Nature of the experiment: Human kisspeptin (KISS1R) small molecule agonists, calcium flux assay in KISS1R-HEK293 cells (AID 1920064; active means well fitted curve in the direction sought with a large enough effect in the repeat runs; an effect the other way counts as inactive or inconclusive). The method, boiled down:
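After overnight (18 h) culture at 37 C/5% CO2, human KISS1R-HEK293 cells received calcium dye for 1 h, then test compound; emission at 540 nm (excitation 480 nm) was tracked for 3 min.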

Experiment [5] is described as follows: p53 small molecule agonists, cell-based qHTS assay with human liver microsomes (AID 1963577). The method, boiled down:
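p53RE-bla cells, 4,000/well, compound added after 5 h, with human liver microsomes 0.5 mg/mL and NADPH 0.5 mg/mL final; 16 h at 37 C, then LiveBLAzer 2 h RT, fluorescence.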

Experiment [6] is described as follows: p53 small molecule agonists, cell-based qHTS assay with rat liver microsomes (AID 1963578). Put shortly:
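p53RE-bla cells, 4,000/well, pre-incubated 5 h, then given compounds plus rat liver microsomes (0.5 mg/mL final) and NADPH (0.5 mg/mL final). Incubation 16 h at 37 C; beta-lactamase reporter read by LiveBLAzer fluorescence after 2 h at room temperature.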
In general terms: qHTS replaces the single test concentration by a dilution series.

A short description of experiment [7]: p53 small molecule agonists, cell-based qHTS assay: qHTS cell viability counter screen (AID 1963581). Further: nearly all actives have a fitted effect of over 45% in size. The method, boiled down:
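qHTS counter screen: 16 h compound exposure at 37 C of p53RE-bla HCT-116 cells (4,000 per well, seeded 5 h prior), cell viability by ATP luminescence.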

Experiment [8] can be described thus: p53 small molecule agonists, cell-based qHTS assay (AID 1963582; active means well fitted activation curve with a large enough effect in the signal ratio in the repeat runs, not every such curve was filed as active; the % refers to the signal ratio). The method, boiled down: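 Measured: fluorescence from cleaved LiveBLAzer substrate. System: p53RE-bla cells, 16 h compound treatment at 37 C, 2 h substrate step at room temperature.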
Experiment [9] has as its target 5-hydroxytryptamine receptor 2A (Homo sapiens) (UniProt P28223). Nature of the experiment: 5-hydroxytryptamine receptor 2A (HTR2A) small molecule antagonists, cell-based qHTS assay (AID 1963586). Further: nearly all actives have a fitted effect of over 45% in size. Put shortly:
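CHO cells stably expressing human HTR2A were plated for 18 h at 37 C, then loaded with calcium dye for 1 h. Compounds were preincubated 5 min at room temperature before DOI (4 nM solution) was added. Kinetic fluorescence was read for 3 min.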

Experiment [10] addresses Muscarinic acetylcholine receptor M1 (Homo sapiens) (UniProt P11229). The experiment in a line: Cholinergic receptor muscarinic 1 (CHRM1) small molecule antagonists, cell-based qHTS assay (AID 1963588). Further: nearly all actives have a fitted effect of over 40% in size. Further: potency means the concentration at half of the fitted maximal effect. The method, boiled down:
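Compounds were tested at 15 concentrations in three independent runs. Dye-loaded CHRM1-CHO cells were exposed 5 min at room temperature before stimulation by acetylcholine added at 50nM. Intracellular calcium was read kinetically on FDSS for 3 min.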

For experiment [11] the target is unchanged. The experiment in a line: Cholinergic receptor muscarinic 1 (CHRM1) small molecule agonists, cell-based qHTS assay (AID 1963589). Further: nearly all actives have a fitted effect of over 35% in size. Further: potency means the concentration at half of the fitted maximal effect. Put shortly: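 Kinetic fluorescence (1 s intervals) of calcium-sensitive dye in human M1 CHO cells after compound addition; cells pre-incubated 18 h at 37 C/5% CO2 and dye-loaded 1 h.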
A short description of experiment [12]: cAMP Responsive Elements (CRE) small molecule antagonists, cell-based qHTS assay (AID 1963591; active means well fitted inhibition curve with a large enough effect in the signal ratio in the repeat runs, not every such curve was filed as active; the % refers to the signal ratio). Put shortly: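 Reporter line CRE-bla HEK 293T in dialyzed-FBS DMEM; cells preincubated 18 h, treated 3 h with compound plus NKH477 (0.25 uM final); LiveBLAzer FRET, 2 h RT.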
The target in experiment [13] is Beta-2 adrenergic receptor (Homo sapiens) (UniProt P07550). The experiment in a line: Adrenergic beta2 receptor (ADRB2) small molecule antagonists, cell-based qHTS assay (AID 1963592). Further: series mostly up to about 92 µM; nearly all actives have a fitted effect of over 50% in size. The method, boiled down: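 Assay format: CHO-ADRB2 cells, 18-20hr seeding at 37C/5% CO2, then compound plus 1nM isoproterenol agonist mix for 0.5hr RT. Homogeneous time-resolved fluorescence cAMP detection after 1hr, expressed as 665/615 nm ratio.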

Experiment [14] has as its target D(2) dopamine receptor (Homo sapiens) (UniProt P14416). Nature of the experiment: Dopamine D2 receptor (DRD2) small molecule agonists, cell-based qHTS assay (AID 1963594). Further: nearly all actives have a fitted effect of over 35% in size. Put shortly:
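HEK293 cells stably expressing DRD2 were cultured 24 h at 37 C, then given Ro20-1724 (0.1 mM final) and compounds for 10 min at room temperature. NKH477 (200nM) was then added for 30 min. cAMP was read by HTRF.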

Experiment [15] has the same target. Nature of the experiment: Dopamine D2 receptor (DRD2) small molecule antagonists, cell-based qHTS assay (AID 1963595; active means well fitted inhibition curve with a large enough effect in the signal ratio in the repeat runs, with a control signal flat; the % refers to the signal ratio). The method, boiled down:
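HEK293 cells stably expressing DRD2, preincubated with 0.1 mM Ro20-1724 and compounds 10 min, were stimulated with 200 nM NKH477 plus 12 nM quinpirole for 30 min at room temperature; cAMP measured by HTRF (665/620 nm).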

Experiment [16] in a line: p53 small molecule agonists, cell-based qHTS assay with human liver microsomes: qHTS cell viability counter screen (AID 1963579). Further: nearly all actives have a fitted effect of over 45% in size. Put shortly:
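p53RE-bla cells, 4,000/well, dosed 5 hours after plating, with human liver microsomes (0.5 mg/mL final) plus NADPH (0.5 mg/mL final), 16 hours at 37 C. Viability read as CellTiter-Glo luminescence after 30 min at room temperature.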

Experiment [17] deals with 5-hydroxytryptamine receptor 2A (Homo sapiens) (UniProt P28223). The experiment in a line: 5-hydroxytryptamine receptor 2A (HTR2A) small molecule agonists, cell-based qHTS assay (AID 1963587). Further: nearly all actives have a fitted effect of over 30% in size. The method, boiled down: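 HTR2A-CHO cells, plated 18 h at 37 C/5% CO2, dye-loaded 1 h at 37 C; compounds in DMSO added by pin tool (agonist mode). Intracellular calcium flux read as kinetic fluorescence on FDSS over 2 min at 1 s intervals.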

The nature of experiment [18]: cAMP Responsive Elements (CRE) small molecule agonists, cell-based qHTS assay (AID 1963590). The method, boiled down: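 Test agents in DMSO were incubated 3 h at 37 C/5% CO2 with CRE-bla HEK 293T cells seeded 18 h earlier; LiveBLAzer B/G FRET substrate was added and read after 2 h at room temperature.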
Experiment [19] can be described thus: p53 small molecule agonists, cell-based qHTS assay with rat liver microsomes: qHTS cell viability counter screen (AID 1963580). Further: nearly all actives have a fitted effect of over 45% in size. The method, boiled down: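 Luminescent ATP readout (CellTiter-Glo, 30 min at room temperature) reports viability of p53RE-bla HCT-116 cells after 16 h at 37 C with test compounds under metabolic activation by rat liver microsomes and NADPH at 0.5 mg/mL final each.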

Experiment [20] is described as follows: G protein-coupled receptor (GPCR) small molecule agonists, calcium flux assay: HEK293 wild type cell line counter screen (AID 1920065). The method, boiled down:
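Following 18 h incubation at 37 C/5% CO2, plates got calcium dye for 1 h; compounds, ATP or DMSO were then pinned in and fluorescence followed kinetically (480/540 nm).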

D(2) dopamine receptor (Homo sapiens), sequence (P14416 whole entry, looked up): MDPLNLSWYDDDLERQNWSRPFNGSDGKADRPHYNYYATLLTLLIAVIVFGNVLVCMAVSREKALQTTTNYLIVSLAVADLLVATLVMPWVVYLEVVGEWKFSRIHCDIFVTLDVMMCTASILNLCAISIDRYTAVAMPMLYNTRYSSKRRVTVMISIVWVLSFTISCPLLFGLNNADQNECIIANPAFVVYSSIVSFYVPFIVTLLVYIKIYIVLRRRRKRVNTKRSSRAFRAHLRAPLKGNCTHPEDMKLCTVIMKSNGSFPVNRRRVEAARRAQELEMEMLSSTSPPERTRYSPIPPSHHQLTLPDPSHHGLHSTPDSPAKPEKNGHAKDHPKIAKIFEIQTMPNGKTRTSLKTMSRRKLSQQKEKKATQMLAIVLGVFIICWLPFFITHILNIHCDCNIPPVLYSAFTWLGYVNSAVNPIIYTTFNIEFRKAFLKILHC
5-hydroxytryptamine receptor 2A (Homo sapiens), sequence (P28223 whole entry, looked up): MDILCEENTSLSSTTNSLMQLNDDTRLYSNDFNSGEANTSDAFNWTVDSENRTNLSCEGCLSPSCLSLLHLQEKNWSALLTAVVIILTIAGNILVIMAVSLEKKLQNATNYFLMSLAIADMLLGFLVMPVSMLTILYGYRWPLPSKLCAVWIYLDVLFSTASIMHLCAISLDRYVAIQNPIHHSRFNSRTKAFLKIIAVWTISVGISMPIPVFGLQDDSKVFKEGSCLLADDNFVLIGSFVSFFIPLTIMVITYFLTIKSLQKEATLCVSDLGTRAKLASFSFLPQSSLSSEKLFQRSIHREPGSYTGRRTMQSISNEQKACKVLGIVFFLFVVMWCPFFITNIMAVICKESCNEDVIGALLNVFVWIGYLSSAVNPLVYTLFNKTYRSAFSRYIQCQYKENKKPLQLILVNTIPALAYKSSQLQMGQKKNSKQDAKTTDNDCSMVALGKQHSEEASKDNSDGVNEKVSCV
Gonadotropin-releasing hormone receptor (Homo sapiens), sequence (P30968 whole entry, looked up): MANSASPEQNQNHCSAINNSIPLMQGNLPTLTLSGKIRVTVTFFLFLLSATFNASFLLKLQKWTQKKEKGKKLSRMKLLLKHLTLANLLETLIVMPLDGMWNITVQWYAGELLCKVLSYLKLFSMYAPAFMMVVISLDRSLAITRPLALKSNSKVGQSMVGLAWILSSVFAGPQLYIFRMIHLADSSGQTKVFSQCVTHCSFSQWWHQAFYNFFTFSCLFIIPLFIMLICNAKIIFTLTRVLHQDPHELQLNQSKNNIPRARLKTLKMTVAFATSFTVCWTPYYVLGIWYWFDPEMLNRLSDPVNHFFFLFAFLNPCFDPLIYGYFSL
Muscarinic acetylcholine receptor M1 (Homo sapiens), sequence (P11229 whole entry, looked up): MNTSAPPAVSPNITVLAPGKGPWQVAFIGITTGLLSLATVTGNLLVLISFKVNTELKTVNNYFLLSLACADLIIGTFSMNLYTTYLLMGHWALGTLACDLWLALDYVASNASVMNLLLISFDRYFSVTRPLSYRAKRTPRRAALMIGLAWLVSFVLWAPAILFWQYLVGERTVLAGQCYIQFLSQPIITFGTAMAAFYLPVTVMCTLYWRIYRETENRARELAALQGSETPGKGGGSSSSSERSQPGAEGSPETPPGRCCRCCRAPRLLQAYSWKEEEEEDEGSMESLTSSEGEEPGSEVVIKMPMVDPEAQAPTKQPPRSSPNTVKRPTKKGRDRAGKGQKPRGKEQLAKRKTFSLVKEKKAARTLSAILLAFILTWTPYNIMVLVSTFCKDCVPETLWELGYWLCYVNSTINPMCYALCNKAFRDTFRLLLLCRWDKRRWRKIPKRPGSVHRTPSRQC
Beta-2 adrenergic receptor (Homo sapiens), sequence (P07550 whole entry, looked up): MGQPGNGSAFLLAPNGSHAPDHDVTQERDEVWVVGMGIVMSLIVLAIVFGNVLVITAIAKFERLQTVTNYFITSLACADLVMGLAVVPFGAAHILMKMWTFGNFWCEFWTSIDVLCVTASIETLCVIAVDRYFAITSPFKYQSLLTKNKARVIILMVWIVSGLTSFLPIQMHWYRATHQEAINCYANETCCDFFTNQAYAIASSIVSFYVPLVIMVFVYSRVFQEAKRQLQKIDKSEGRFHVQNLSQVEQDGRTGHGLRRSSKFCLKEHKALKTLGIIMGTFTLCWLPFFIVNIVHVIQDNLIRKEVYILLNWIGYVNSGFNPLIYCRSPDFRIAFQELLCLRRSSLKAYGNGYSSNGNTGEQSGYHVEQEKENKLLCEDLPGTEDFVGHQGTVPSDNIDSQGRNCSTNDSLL
KiSS-1 receptor (Homo sapiens), sequence (Q969F8 whole entry, looked up): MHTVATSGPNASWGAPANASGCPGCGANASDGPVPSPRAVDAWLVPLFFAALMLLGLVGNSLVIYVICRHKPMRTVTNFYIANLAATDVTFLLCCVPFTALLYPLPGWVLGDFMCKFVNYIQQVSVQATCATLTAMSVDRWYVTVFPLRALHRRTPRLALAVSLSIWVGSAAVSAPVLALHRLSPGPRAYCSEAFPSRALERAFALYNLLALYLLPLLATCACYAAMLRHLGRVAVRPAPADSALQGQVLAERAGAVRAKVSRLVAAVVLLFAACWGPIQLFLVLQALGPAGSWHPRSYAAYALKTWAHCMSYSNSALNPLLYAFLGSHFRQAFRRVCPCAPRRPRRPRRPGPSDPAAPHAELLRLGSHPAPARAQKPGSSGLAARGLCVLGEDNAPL

For `Cc1ccc2c(C)cccc2c1`, the Potency result in [1], in [2], in experiment [3], in experiment [4], in experiment [5] and in experiment [6] was “inactive” each time. Also, the Potency result in [7], in experiment [8], in experiment [9], in [10], in experiment [11] and in [12] was “inactive” throughout. Moreover, the Potency entry in experiment [13], in [14] and in experiment [15] was “inactive” each time.
Take `Cc1cccc(N)c1N`: the Potency entry in experiment [1], in experiment [3], in experiment [4], in [5], in experiment [6] and in [16] was “inactive” throughout. Further, the Potency result in experiment [7], in [8], in [9], in experiment [17], in experiment [10] and in experiment [11] was “inactive” throughout. In addition, the Potency result in experiment [18], in experiment [12], in [13], in experiment [14] and in experiment [15] was “inactive” in each case. In addition, in experiment [2], the Potency was 2.35 µM (active) and 48.6 µM (active).
For the compound `O=C/C(Cl)=C(/Cl)C(=O)O`, the Potency result in experiment [1], in experiment [3], in experiment [4], in experiment [16], in experiment [19] and in experiment [7] was “inactive” each time. For the same compound, the Potency entry in [17], in experiment [10], in [11], in [18], in [12] and in experiment [13] was “inactive” in each case. Further, the Potency entry in experiment [14] and in experiment [15] was “inactive” in each case. Further, the Potency in experiment [2] was 68.5 µM (active) and 68.6 µM (active).
With `CCOC(=O)CP(=O)(OCC)OCC`, the Potency entry in experiment [1], in experiment [2], in experiment [3], in [20], in experiment [5] and in experiment [6] was “inactive” in each case. The Potency result in [16], in experiment [19], in experiment [7], in experiment [8], in [9] and in [17] was “inactive” in each case. Further, the Potency result in experiment [10], in experiment [11], in experiment [18], in experiment [12], in experiment [13] and in [14] was “inactive” throughout. The Potency entry in experiment [15] was “inactive”.
With `COc1ccc2c(c1OC)C(=O)O[C@@H]2[C@H]1c2cc3c(cc2CCN1C)OCO3`, the Potency result in experiment [1], in experiment [2], in [3], in experiment [20], in experiment [5] and in [6] was “inactive” throughout. For the same compound, the Potency result in [16], in experiment [19], in [7], in experiment [8], in experiment [9] and in experiment [17] was “inactive” throughout. Moreover, the Potency result in [10], in experiment [11], in [18], in experiment [12], in [13] and in [14] was “inactive” throughout. Moreover, in [15], the Potency entry is “inactive”.
For the compound `Cc1cc(-c2cc(C)c(N)c(C)c2)cc(C)c1N`, the Potency result in experiment [1], in [2], in experiment [3], in [4], in experiment [5] and in [6] was “inactive” in each case. In addition, the Potency result in experiment [16], in experiment [19], in experiment [8], in experiment [17], in [11] and in [18] was “inactive” in each case. Also, the Potency result in experiment [12], in experiment [14] and in [15] was “inactive” each time. For the same compound, the Potency in experiment [10] was 2.11 µM (active) and inactive.
On to `C=CCN=C=S`, for which the Potency entry in experiment [1], in experiment [2], in experiment [3], in [20], in experiment [5] and in experiment [6] was “inactive” each time. Also, the Potency entry in experiment [16], in experiment [19], in [7], in experiment [8], in experiment [9] and in experiment [17] was “inactive” each time. Also, the Potency result in experiment [10], in experiment [11], in [18], in [12], in experiment [13] and in experiment [14] was “inactive” throughout. In addition, the Potency entry in [15] was “inactive”.
Turning to `CCCC[N+]1(C)CCCC1` (tested in a mixture with another compound), the Potency result in experiment [1], in experiment [2], in experiment [3], in experiment [20], in experiment [5] and in experiment [6] was “inactive” in each case. The Potency result in [16], in experiment [19], in [7], in experiment [8], in experiment [9] and in [17] was “inactive” in each case. Moreover, the Potency entry in experiment [18], in [12], in experiment [13], in experiment [14] and in experiment [15] was “inactive” each time. In addition, the Potency in experiment [10] was 9.54 µM (active); in [11], 4.96 µM (active).
